This is an account of results in publication PMC7862700, “An all-to-all approach to the identification of sequence-specific readers for epigenetic DNA modifications on cytosine”.

Common to all, as to assay: DAPPL (digital affinity profiling via proximity ligation, sequencing); 10 mM Tris-HCl pH 7.5, 50 mM NaCl, 1 mM DTT, 4% glycerol, room temperature, 30 min; GST-TFs on glutathione beads, 16-mer random dsDNA library, 0.1% formaldehyde crosslink after washing; high values mean tight binding
Common to all, as to conditions: protein: recombinant; tags: N-terminal GST; dsDNA, one strand shown

In test [1] the target is T1, ELK1 (Homo sapiens, UniProt P19419 1-428).
T1 sequence: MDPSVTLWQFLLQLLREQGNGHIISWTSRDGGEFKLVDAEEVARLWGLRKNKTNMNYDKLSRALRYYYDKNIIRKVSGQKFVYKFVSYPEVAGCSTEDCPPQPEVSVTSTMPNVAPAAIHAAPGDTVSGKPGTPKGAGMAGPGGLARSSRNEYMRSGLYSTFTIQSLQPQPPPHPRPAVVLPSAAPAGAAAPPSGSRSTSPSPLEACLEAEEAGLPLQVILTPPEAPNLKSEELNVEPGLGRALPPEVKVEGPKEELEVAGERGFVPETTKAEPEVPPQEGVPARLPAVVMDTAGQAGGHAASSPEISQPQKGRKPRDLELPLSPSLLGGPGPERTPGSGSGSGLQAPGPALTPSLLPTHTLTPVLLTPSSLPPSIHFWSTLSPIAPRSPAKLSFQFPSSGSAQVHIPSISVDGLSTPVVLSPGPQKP
An outline of the steps: (§1)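 GST fusions of human transcription factors were expressed in yeast and captured with glutathione beads. Once given DNA barcodes and pooled alongside a tag-only sample, they were incubated for 30 min at room temperature with 200 nmole of a random double-stranded 16-mer DNA library in Tris/NaCl/DTT/glycerol buffer, then washed, crosslinked (0.1% formaldehyde), proximity-ligated, PCR-amplified and sequenced on an Illumina NextSeq500. The binding signal of each hexamer is its read frequency for a factor divided by its frequency for the tag-only sample.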

Test [2] has as its target T2, GABPA (Homo sapiens, UniProt Q06546 1-454).
T2 sequence: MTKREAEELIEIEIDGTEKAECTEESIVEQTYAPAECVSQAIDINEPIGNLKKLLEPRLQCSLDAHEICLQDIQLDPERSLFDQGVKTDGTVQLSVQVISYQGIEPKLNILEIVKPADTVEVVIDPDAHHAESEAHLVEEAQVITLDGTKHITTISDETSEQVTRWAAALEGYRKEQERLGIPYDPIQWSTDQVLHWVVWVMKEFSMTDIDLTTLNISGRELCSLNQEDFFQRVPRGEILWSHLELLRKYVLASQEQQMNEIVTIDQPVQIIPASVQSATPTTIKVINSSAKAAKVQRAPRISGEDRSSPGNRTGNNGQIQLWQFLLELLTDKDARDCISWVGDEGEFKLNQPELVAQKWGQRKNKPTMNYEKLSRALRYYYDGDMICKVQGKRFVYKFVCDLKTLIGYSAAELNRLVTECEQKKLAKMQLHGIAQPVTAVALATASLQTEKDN
An outline of the steps: as §1

The target of test [3] is T3, ERG (Homo sapiens, UniProt P11308 1-479).
T3 sequence: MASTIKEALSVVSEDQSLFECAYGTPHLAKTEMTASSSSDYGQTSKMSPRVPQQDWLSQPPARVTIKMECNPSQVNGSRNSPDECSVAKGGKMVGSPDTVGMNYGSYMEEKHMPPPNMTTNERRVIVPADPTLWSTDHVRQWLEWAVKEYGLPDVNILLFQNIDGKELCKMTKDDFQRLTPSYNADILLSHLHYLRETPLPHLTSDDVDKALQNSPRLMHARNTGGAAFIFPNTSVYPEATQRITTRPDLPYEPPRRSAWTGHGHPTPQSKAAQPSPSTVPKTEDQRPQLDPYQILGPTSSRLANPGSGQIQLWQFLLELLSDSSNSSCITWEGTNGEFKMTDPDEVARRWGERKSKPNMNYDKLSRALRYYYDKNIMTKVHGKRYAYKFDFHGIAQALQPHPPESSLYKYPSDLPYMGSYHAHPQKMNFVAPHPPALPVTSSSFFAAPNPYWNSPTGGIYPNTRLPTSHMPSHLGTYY
The gist of the method:
as §1

For test [4], the target named is ELF1 (Homo sapiens, UniProt P32519 1-619). The gist of the method:
as §1

The target of test [5] is T4, EHF (Homo sapiens, UniProt Q9NZC4 1-300).
T4 sequence: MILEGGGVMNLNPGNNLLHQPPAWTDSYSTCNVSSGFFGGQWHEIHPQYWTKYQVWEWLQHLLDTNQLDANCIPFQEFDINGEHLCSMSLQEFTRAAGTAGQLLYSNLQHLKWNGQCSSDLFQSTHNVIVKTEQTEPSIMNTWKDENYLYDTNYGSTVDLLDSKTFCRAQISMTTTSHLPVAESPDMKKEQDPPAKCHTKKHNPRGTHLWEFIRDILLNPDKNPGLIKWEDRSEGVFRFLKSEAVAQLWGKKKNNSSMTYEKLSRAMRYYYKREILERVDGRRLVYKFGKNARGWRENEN
The gist of the method: as §1

For test [6], the target named is SPIB (Homo sapiens, UniProt Q01892 1-262). The gist of the method: as §1
The target in test [7] is T5, FEV (Homo sapiens, UniProt Q99581 1-238).
T5 sequence: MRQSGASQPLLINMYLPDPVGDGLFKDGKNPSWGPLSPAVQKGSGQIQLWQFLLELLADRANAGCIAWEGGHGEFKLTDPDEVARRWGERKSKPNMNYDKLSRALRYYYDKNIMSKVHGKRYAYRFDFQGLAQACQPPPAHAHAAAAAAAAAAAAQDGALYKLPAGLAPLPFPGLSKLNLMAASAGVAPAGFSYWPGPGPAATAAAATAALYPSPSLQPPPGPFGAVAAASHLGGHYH
The gist of the method: as §1

The target of test [8] is ETV5 (Homo sapiens, UniProt P41161 1-510). The gist of the method:
as §1

For test [9], the target named is ELF4 (Homo sapiens, UniProt Q99607 1-663). The gist of the method: as §1
In test [10] the target is T6, ELK4 (Homo sapiens, UniProt P28324-2 1-405).
T6 sequence: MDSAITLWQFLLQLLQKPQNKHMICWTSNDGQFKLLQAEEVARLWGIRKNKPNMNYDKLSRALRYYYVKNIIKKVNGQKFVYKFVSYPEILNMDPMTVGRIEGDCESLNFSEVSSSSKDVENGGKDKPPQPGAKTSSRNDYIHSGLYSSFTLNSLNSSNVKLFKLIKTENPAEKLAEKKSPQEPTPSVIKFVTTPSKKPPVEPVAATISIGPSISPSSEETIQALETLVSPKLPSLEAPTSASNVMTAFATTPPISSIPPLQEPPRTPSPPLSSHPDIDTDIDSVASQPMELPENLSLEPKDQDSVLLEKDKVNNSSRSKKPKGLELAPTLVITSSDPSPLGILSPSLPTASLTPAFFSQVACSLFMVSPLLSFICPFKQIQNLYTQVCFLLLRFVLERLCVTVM
An outline of the steps: as §1

Test [11] has as its target T7, ETV2 (Homo sapiens, UniProt O00321 1-342).
T7 sequence: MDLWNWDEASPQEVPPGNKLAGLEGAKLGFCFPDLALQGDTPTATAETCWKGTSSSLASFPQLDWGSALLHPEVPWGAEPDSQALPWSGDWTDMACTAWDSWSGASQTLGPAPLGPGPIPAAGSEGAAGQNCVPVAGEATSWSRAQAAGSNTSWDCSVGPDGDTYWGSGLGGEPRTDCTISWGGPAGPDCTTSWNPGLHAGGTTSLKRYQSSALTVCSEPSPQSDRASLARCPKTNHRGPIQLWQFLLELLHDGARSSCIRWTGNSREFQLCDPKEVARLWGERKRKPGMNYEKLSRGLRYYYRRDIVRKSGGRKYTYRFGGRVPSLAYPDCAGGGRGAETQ
An outline of the steps: as §1

Test [12] addresses T8, ELF3 (Homo sapiens, UniProt P78545 1-371).
T8 sequence: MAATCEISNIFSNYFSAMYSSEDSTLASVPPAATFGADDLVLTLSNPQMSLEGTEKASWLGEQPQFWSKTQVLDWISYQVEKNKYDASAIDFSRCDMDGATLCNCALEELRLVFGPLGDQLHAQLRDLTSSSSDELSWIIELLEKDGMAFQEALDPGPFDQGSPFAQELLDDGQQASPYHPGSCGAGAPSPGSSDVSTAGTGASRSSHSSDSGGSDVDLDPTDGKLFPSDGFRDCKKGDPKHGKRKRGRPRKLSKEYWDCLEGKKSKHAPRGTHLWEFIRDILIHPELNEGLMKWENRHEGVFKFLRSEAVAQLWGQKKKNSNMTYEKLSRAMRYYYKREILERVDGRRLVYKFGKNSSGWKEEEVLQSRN
The gist of the method: as §1

For test [13], the target named is ETV1 (Homo sapiens, UniProt P50549 1-477). An outline of the steps:
as §1

The target in test [14] is T9, ERF (Homo sapiens, UniProt P50548 1-548).
T9 sequence: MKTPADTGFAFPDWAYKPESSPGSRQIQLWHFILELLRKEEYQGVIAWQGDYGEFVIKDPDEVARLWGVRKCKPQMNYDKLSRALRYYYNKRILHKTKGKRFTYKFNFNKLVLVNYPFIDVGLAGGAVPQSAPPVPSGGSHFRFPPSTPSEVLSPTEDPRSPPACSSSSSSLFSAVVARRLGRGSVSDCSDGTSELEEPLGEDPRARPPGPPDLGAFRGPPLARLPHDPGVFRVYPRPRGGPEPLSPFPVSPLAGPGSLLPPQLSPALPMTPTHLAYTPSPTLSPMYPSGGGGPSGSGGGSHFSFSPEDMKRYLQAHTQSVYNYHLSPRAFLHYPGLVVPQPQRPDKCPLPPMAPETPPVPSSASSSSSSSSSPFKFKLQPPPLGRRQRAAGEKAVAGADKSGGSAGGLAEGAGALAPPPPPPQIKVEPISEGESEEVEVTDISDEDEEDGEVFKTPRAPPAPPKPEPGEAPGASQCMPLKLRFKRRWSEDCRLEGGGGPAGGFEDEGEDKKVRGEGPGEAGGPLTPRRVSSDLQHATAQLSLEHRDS
The gist of the method:
as §1

Test [15] addresses T10, ETV3L (Homo sapiens, UniProt Q6ZN32 1-361).
T10 sequence: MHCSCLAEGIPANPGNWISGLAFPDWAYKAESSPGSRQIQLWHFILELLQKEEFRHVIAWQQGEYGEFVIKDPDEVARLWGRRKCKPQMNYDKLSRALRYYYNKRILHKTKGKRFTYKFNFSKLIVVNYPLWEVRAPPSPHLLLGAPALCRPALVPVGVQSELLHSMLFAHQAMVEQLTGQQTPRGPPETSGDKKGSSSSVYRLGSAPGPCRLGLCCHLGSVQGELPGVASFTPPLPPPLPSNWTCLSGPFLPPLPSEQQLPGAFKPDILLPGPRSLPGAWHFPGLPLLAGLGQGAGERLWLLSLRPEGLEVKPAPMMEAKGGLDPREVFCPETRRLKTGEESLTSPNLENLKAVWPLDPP
An outline of the steps:
as §1

The target of test [16] is T11, ETS2 (Homo sapiens, UniProt P15036 1-469).
T11 sequence: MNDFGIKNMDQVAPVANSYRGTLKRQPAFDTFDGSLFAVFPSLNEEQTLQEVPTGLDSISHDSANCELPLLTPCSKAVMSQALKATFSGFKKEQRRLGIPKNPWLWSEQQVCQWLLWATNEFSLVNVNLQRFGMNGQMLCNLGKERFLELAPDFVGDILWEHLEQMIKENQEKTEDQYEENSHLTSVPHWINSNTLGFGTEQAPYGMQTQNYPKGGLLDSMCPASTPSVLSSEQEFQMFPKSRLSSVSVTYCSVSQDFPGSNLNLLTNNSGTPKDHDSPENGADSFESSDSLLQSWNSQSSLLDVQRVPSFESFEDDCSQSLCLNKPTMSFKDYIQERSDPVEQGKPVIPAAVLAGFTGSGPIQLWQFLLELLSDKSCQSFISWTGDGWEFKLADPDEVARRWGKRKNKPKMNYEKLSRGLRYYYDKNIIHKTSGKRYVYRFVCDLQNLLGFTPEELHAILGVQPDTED
An outline of the steps: as §1

For test [17], the target named is T12, ETV7 (Homo sapiens, UniProt Q9Y603 1-341).
T12 sequence: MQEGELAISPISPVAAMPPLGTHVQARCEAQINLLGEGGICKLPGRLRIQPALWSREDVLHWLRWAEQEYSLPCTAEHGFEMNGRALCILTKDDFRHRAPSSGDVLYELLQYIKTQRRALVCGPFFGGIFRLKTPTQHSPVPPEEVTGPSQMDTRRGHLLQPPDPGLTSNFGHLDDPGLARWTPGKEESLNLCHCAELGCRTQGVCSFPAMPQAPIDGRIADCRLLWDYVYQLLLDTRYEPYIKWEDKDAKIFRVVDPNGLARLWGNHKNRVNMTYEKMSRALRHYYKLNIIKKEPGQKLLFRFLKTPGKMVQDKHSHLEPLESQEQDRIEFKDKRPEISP
An outline of the steps: as §1

For test [18], the target named is T13, ETV3 (Homo sapiens, UniProt P41162-2 1-143).
T13 sequence: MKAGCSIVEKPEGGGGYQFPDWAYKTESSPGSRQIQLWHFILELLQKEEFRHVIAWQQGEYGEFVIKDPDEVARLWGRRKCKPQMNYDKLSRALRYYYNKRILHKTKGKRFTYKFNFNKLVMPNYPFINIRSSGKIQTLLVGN
An outline of the steps: as §1

Test [19] has as its target ETV6 (Homo sapiens, UniProt P41212 1-452). An outline of the steps: as §1

Chain of SPIB (Q01892 whole entry): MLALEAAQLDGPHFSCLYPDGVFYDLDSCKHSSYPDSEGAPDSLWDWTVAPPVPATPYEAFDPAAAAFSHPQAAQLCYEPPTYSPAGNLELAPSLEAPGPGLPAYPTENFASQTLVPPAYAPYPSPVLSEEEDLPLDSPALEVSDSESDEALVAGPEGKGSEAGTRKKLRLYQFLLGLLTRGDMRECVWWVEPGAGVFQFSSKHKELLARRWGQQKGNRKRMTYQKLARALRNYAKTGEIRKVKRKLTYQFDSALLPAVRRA
Chain of ETV5 (P41161 whole entry): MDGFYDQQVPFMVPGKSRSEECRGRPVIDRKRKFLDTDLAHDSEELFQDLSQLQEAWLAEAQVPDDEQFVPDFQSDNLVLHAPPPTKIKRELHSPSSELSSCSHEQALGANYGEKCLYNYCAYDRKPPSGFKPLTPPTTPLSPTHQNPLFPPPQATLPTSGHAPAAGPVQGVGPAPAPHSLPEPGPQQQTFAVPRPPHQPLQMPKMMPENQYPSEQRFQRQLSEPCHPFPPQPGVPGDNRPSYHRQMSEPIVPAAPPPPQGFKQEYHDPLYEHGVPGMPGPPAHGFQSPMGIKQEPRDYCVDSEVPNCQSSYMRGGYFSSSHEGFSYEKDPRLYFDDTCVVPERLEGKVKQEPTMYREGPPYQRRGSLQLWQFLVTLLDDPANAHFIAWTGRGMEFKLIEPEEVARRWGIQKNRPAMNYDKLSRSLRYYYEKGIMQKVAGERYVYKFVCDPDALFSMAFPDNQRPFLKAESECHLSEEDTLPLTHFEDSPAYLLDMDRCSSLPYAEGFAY
Chain of ELF4 (Q99607 whole entry): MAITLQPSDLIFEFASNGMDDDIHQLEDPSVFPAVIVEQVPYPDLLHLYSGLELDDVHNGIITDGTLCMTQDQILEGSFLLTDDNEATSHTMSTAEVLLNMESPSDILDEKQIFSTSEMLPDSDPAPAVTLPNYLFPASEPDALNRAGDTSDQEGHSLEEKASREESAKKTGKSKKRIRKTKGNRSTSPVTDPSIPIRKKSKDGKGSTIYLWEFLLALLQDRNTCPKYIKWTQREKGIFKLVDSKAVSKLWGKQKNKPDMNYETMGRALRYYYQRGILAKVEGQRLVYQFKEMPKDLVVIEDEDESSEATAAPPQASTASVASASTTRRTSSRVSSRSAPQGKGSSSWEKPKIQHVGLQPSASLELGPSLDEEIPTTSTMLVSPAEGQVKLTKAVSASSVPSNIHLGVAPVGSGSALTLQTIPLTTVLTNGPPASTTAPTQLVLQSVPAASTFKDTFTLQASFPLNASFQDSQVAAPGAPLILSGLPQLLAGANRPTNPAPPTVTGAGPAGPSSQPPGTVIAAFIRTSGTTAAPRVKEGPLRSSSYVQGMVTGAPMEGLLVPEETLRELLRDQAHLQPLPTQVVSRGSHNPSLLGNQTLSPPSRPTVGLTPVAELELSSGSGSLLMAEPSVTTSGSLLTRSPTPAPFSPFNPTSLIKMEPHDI
Chain of ETV6 (P41212 whole entry): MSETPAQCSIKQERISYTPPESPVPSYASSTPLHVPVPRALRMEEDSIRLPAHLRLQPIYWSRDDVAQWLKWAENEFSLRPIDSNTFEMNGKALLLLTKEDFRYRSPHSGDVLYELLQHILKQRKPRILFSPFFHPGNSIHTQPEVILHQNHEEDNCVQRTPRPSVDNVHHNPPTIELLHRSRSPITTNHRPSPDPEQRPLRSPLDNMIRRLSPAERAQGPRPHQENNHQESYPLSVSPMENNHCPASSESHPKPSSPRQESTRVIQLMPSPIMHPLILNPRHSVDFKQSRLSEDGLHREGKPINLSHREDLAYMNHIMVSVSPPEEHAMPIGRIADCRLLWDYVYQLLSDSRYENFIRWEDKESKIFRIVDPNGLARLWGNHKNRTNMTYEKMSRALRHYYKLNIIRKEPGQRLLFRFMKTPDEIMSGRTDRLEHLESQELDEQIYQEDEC
Chain of ELF1 (P32519 whole entry): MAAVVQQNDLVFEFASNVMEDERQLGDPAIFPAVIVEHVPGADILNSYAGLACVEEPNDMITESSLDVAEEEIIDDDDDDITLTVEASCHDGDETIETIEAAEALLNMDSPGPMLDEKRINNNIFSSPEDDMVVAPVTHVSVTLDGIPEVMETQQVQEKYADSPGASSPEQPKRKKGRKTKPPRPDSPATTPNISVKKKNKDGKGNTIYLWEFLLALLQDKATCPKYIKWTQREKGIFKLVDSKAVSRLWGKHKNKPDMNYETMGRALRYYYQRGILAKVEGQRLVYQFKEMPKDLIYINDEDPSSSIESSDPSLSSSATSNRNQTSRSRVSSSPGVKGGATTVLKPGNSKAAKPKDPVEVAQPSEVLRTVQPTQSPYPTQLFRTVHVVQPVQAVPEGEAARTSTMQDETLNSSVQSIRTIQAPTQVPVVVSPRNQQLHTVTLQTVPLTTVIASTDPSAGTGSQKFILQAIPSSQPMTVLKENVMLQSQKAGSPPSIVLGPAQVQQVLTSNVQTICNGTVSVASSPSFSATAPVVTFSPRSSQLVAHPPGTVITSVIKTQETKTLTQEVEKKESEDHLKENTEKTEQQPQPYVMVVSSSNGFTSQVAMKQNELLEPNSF
Chain of ETV1 (P50549 whole entry): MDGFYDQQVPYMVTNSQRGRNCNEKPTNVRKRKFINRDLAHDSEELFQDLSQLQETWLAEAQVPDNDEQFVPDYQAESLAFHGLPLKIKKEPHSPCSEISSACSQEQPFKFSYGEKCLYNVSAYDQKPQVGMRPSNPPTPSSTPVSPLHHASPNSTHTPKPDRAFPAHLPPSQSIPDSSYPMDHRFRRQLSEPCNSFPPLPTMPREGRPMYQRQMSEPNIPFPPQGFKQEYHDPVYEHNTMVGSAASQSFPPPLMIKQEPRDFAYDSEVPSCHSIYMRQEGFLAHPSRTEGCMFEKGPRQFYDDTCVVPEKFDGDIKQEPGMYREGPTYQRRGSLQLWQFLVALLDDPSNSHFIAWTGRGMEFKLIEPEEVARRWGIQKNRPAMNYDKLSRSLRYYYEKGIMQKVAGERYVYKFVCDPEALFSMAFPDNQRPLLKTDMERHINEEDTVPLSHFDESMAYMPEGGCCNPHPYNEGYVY

As to CATCAT, the binding signal is 1.06 fold enrichment (6-mer frequency, TF over GST control) in test [1]; 1.09 fold enrichment (6-mer frequency, TF over GST control) in test [2]; 1.08 fold enrichment (6-mer frequency, TF over GST control) in [3]; 1.15 fold enrichment (6-mer frequency, TF over GST control) in [4]; 1.07 fold enrichment (6-mer frequency, TF over GST control) in [5]; 1.09 fold enrichment (6-mer frequency, TF over GST control) in [6]. Besides, the binding signal in test [7] is 1.09 fold enrichment (6-mer frequency, TF over GST control); in test [8] it was 1.09 fold enrichment (6-mer frequency, TF over GST control); in test [9] it was 1.07 fold enrichment (6-mer frequency, TF over GST control); in test [10], 1.11 fold enrichment (6-mer frequency, TF over GST control); in [11] it was 1.22 fold enrichment (6-mer frequency, TF over GST control); in test [12], 1.1 fold enrichment (6-mer frequency, TF over GST control). Further, the binding signal was 1.07 fold enrichment (6-mer frequency, TF over GST control) in [13]; 1.1 fold enrichment (6-mer frequency, TF over GST control) in [14]; 1.07 fold enrichment (6-mer frequency, TF over GST control) in test [15]; 1.08 fold enrichment (6-mer frequency, TF over GST control) in test [16]; 1.05 fold enrichment (6-mer frequency, TF over GST control) in test [17]; 1.08 fold enrichment (6-mer frequency, TF over GST control) in test [18]. The binding signal in [19] is 1.05 fold enrichment (6-mer frequency, TF over GST control).
